From PubChem BioAssay
The entries come from a sample that favours hits as a whole.
Pf Dd2 growth: blocks in vitro growth of P. falciparum Dd2; Potency, µM (top dose mostly 28.9 µM), inactives show at the highest dose activity, negative = inhibition, most hits filed as inhibitors; hit rate 4.3% among 120,000; P. falciparum Dd2 growth, SYBR Green, 72 h; active means well fitted inhibition curve with a large enough effect;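 further: plate controls were DMSO vehicle for no effect and reference drug for full effect; nearly all actives have a fitted effect of over 65% in size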
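Infected erythrocytes (Dd2, 0.3% parasitemia, 2.5% hematocrit final) are added to compound in RPMI-1640/Albumax II medium, grown 72 h at 37C in low oxygen, then lysed with saponin/Triton-X containing SYBR Green and read by fluorescence.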
Active calls of the source: *; i = inactive; [ ] = remark or other dose. Potency means the concentration at half of the fitted maximal effect.

SMILES | Pf Dd2 growth
O=C(c1cn(CCC2CCCCN2)nn1)N1CCc2nc[nH]c(=O)c2CC1 (stereo not drawn) | 2%
COc1ccc(-n2nc(C)c(CCC(=O)N3CCOCC3)c2Oc2ccccc2F)cc1 | -2%
CCN1CCN(c2cc(C)c3cc(NC(=O)/C=C/c4cccc(OC)c4OC)ccc3n2)CC1 | 1.1µM*
COCCC(=O)N1CCCC(c2nc(CCOc3cccc(C)c3)no2)C1 (stereo not drawn) | -8%
COc1cccc(CN2CCOC3(CCN(Cc4ccc(C#N)cc4)CC3)C2=O)c1 | -26%[44.1 µM]
COc1ccccc1N1CCN(CC(O)COc2ccc(C)cc2C(C)(C)C)CC1 (stereo not drawn) | 8.9µM*
Cc1cccc(CC(=O)N2CCCCCC2c2nnc(-c3ccccc3)o2)c1 (stereo not drawn) | i
O=C1CCN(C(=O)c2cccs2)CCCCCCN1 | 5%
CCOC(=O)c1c(C)[nH]c(C)c1S(=O)(=O)NCC(=O)Nc1cc(Cl)ccc1OC | 0%
CC(C)CN1C(=O)c2cccn2CC1C(=O)NCc1cccs1 (stereo not drawn) | i
COc1cc(O)ccc1-c1nc2cc(C)ccn2c1Nc1ccccc1C | 7.9µM*
COc1ccccc1-c1onc(C)c1C(=O)NCc1ccccc1Cl | -6%
COCc1cc(=O)n(CC(=O)Nc2cccc(SC)c2)c(N2CCOCC2)n1 | i
COc1ccc(C(=O)c2sc(Nc3cc(Cl)ccc3C)nc2N)cc1OC | 54%
CCOc1ccc(C(=O)Nc2ccc3ncnc(N4CCCCC4)c3c2)cc1 | i
Cc1ccc(S(=O)(=O)Nc2nc3n(n2)C(c2ccc(F)cc2)C=C(c2ccccc2)N3)cc1 (stereo not drawn) | -30%
CNC(=O)c1[nH]nc2c1C(c1c(C)nc3ccc(Cl)cn13)CC(=O)N2 (stereo not drawn) | -3%
CC(C)(C)CC(=O)Nc1nc2c(s1)C[C@@H]1[C@](C)(CO)[C@H](O)CC[C@@]1(C)[C@@H]2CC(=O)Nc1ccccc1 | 11µM*
COCCN1CC(CO)C2(CCN(C(=O)CN3CCOCC3)CC2)C1 (stereo not drawn) | 19%
COC(=O)CCCNC(=O)[C@@H]1[C@@H](NC(=O)NC2CCCCC2)CCN1C(=O)CC(C)(C)C | 15%
C#CCNC(=O)c1nc(-c2ccsc2)c2cnccn12 | -11%[44.1 µM]
CC(C)c1noc(-c2cn(C3CCCN(C(=O)c4cccc(N(C)C)c4)C3)nn2)n1 (stereo not drawn) | -11%
Cc1nc(N2CCOCC2)c2c(C(=O)N3CCN(c4ccccc4)CC3)c(C)oc2n1 | 32%
CCn1cc(-c2ccc(OC)cc2)cc1C(=O)NC(C)c1cccnc1 (stereo not drawn) | -22%
O=C1c2c(nc(CNCc3cccc(Cl)c3)n2Cc2ccccc2)NCCN1Cc1ccccc1F | i
SMILES | Pf Dd2 growth
COC[C@@H]1CN(C(=O)c2cn3ccccc3n2)C[C@H]1c1nc(C)no1 | 3%
CC(C)OCCCNC(=O)c1ccc(CSc2nc3cccnc3n2Cc2ccccc2)cc1 | i
CC(=O)N1CCN(C[C@@H]2C=C(C)[C@H](Cc3nnc(-c4ccncc4)o3)C[C@H]2C(C)C)CC1 | 11µM*
CCCCN(C)CCNC(=O)Cn1ncc2c([nH]c3ccccc32)c1=O | -4%
COc1ccc(C(=O)NC2CCN(C(=O)N3CC4CC(C3)[C@H]3CCCC(=O)N3C4)CC2)c(OC)n1 (stereo partly drawn) | 5µM*
COc1cc(Cl)c(C)cc1Nc1c2c(nc3ccccc13)CCC2 | 8.9µM*
CN(Cc1nc2ccc(F)cc2[nH]1)C(=O)CCc1cc2n(n1)CCCNC2 | -11%
O=C1Nc2ccccc2O[C@H]2C[C@@H]1N(Cc1ccccc1)C2 | 2%[44.1 µM]
O[C@H]1[C@H](NCc2ccc(-c3ccccc3)cc2)[C@H]2CO[C@H](O2)[C@@H]1Sc1ccccc1 | -29%[44.1 µM]
COc1ccc(N2CCN(c3ncnc4c3cnn4-c3ccc(C)c(Cl)c3)CC2)cc1 | 40%
CC(C)c1ccc(C2=CC(c3cccc(Cl)c3)n3c(nc4ccccc43)N2)cc1 (stereo not drawn) | 11µM*
COc1ccc([C@@H](NC(=O)CN2CCc3ccccc3C2)C2CC(O)C2)cn1 (stereo partly drawn) | i
COc1ccc(C(=O)Nc2ccc3nc(N4CCCCC4)cc(C)c3c2)c(OC)c1 | 4%
N#Cc1cccc(C(=O)Nc2ccc([C@@H](O)[C@H]3COCC(=O)N3Cc3ccc(F)cc3)cc2)c1 | -18%
CCOc1ccccc1CNC(=O)c1ccc2c(c1)N(S(C)(=O)=O)CC2 | i
O=C(C1CCCC1)N1CCC(N2C(=O)C(OCC3CC3)C23CCCCC3)CC1 (stereo not drawn) | i
COc1ccc(C2C=C(c3ccccc3)Nc3nc(NC(=O)/C=C/c4ccccc4Cl)nn32)cc1 (stereo not drawn) | 7.1µM*
CN1C(=O)c2ccccc2Sc2ccc(NC(=O)NCc3ccc(Cl)cc3)cc21 | -27%
CN(Cc1ccc(OC(F)(F)F)cc1)Cc1cccn1C | i
O=C1NCCCCCN(C(=O)c2ccc3ccccc3n2)[C@H]2CCC[C@@H]12 | -25%
COc1ccc(-c2nc(C(=O)NC3CC3)n3ccccc23)cc1 | 11µM*
O=C(NCC1CCN(Cc2ccc(F)cc2)CC1)c1cc2ccc3cccnc3c2[nH]1 | 7.1µM*
O=C(CN1C(=O)CNC1=O)NCc1cccnc1Oc1ccccc1F | -1%
COc1ccc(C(=O)N2CCC(N3CC4CCCN4C3=O)CC2)cc1 (stereo not drawn) | 16%
CN(Cc1cccnc1)Cc1nc(C2(O)CCN(Cc3ccccc3F)CC2)cs1 | i
SMILES | Pf Dd2 growth
Cc1ccc(C)c(Nc2nn3c(=O)c4ccc(C(=O)NCCC5=CCCCC5)cc4nc3s2)c1 | 10µM*
COc1ccc(OC)c(NC(=O)CSc2ccc(-c3sc(C)nc3C)nn2)c1 | i
CCCCNC(=O)CN1C(=O)COc2ccc(S(=O)(=O)N3CCCC3)cc21 | 32%
Cc1n[nH]c(C)c1S(=O)(=O)N(CC(=O)Nc1ccc(C(F)(F)F)cc1)c1ccc(C(C)C)cc1 | 0%
CN(C)c1ccc(NC(=O)Cn2cccc2-c2nc(-c3ccc4c(c3)OCO4)no2)cc1 | 7%
Cc1cccc(NC(=O)c2c(NC(=O)c3ccccc3)sc3c2CCCC3)c1 | 36%
Cc1ccc(CN2C(=O)[C@@H]3C[C@@H](O)CN3C3(CN(CC(C)C)C3)C2=O)o1 | -6%[44.1 µM]
CS(=O)(=O)N1CCCC(C(=O)NC2CCN(Cc3ccccc3)CC2)CCNC(=O)CC1 (stereo not drawn) | 14%
O=[N+]([O-])c1cccc(-c2noc([C@@H]3Cc4nc[nH]c4CN3Cc3cccs3)n2)c1 | -16%[44.1 µM]
CCOCC(=O)N1CCC2(CC1)CC(Cc1nc(-c3ccncc3)no1)CCO2 (stereo not drawn) | 4%
COc1ccc(Cl)cc1C(=O)NCc1nnc2cc(-c3nc(C(C)C)no3)ccn12 | -1%
O=C(c1cc(F)ccc1Cl)N1C[C@@H](CO)[C@H](c2ccccn2)C1 | 16%
O=C(NCc1cccnc1)c1nc(-c2ccc(F)cc2)c2cnccn12 | -5%
